Several values for one entry are separate records, joined by “and”; a condition that tells them apart may be missing. Equal entries are not always repeated. Results filed as inconclusive are left out. Some compounds were tested as several samples or in several runs, with calls that do not always agree. Activity calls are given as the source filed them. Unless noted, calls follow the shape of the dose curve; as a rule, active = well fitted curve in the direction sought with a large enough effect; inconclusive = small, poorly fitted or top-dose-only effect, or another doubt; inactive = no such curve, though single readings can be large; an effect the other way counts as inactive or inconclusive.
Tests used:
[1] = qHTS assay for small molecule disruptors of the mitochondrial membrane potential - 1 hr assay (AID 651754; calls by dose curve; also: nearly all actives have a fitted effect of over 35% in size; also: potency is read from the fitted curve at half-maximal effect)
Procedure, shortened: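 HepG2 cells, attached overnight at 37C, were exposed to compound or DMSO vehicle for 1 hr at 37C, 5% CO2, then stained with Mito-MPS dye for 30 min. Red aggregate versus green monomer fluorescence reports membrane potential.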

[2] = qHTS assay for small molecule disruptors of the mitochondrial membrane potential - 5 hr assay (AID 651755; calls by dose curve; also: nearly all actives have a fitted effect of over 40% in size; also: potency is read from the fitted curve at half-maximal effect)
Procedure, shortened: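 HepG2 cells (2,000/well), attached overnight, exposed to compound 5 hr at 37C, then Mito-MPS dye 30 min. Fluorescence read for monomers (490/535 nm) and aggregates (540/590 nm).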

[3] = target: Peroxisome proliferator-activated receptor alpha (Homo sapiens) (UniProt Q07869); test: qHTS assay for small molecule agonists of the peroxisome proliferator-activated receptor alpha (PPARalpha) signaling pathway (AID 651778); conditions: PathHunter PPARalpha complementation, chemiluminescence, 6 h; stronger effect = higher value; also: % of control where 0% means no effect
Chain of Peroxisome proliferator-activated receptor alpha (Homo sapiens) (Q07869 whole entry, looked up, the tested form may be a part): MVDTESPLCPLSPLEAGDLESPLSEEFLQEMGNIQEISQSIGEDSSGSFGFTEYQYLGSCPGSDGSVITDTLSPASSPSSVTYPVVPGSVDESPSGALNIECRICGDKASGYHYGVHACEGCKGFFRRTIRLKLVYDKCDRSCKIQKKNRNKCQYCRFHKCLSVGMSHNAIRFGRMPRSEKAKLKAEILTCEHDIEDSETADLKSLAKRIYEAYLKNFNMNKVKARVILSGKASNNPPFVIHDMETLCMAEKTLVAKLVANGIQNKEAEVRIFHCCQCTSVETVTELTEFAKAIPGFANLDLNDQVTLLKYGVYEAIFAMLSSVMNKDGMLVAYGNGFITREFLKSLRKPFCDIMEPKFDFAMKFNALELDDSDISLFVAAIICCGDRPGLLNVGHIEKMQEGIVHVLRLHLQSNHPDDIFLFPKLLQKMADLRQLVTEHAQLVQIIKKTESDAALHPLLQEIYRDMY
Procedure, shortened: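 Enzyme-fragment complementation assay in which ligand-bound PPARalpha translocates and forms an active enzyme that generates chemiluminescence. Cells were plated overnight, exposed to compound for 6 hr at 37 C, and then given detection reagent for 60 min at room temperature.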

[4] = qHTS assay for small molecule antagonists of the retinoid-related orphan receptor gamma (ROR-gamma) signaling pathway - cell viability counter screen (AID 720652; active = well fitted curve in the direction sought with a large enough effect in the repeat runs; an effect the other way counts as inactive or inconclusive;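 also: series mostly up to about 92 µM; compound exposure lasted 16 hr before ATP read; % is scaled to controls: 0 for no effect and ±100 for the full control effect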)
Procedure, shortened: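 Counter screen in CHO cells carrying TET-inducible ROR-gamma and an ROR response element-luciferase reporter; cells plated 5 hr, compound pinned, doxycycline added, then 16 hr at 37 C. Viability read as intracellular ATP by CellTiter-Glo luminescence.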

[5] = qHTS assay for small molecule agonists of the antioxidant response element (ARE) signaling pathway measured by Nrf2-dependant transcriptional activity - cell viability counter screen (AID 720653; active = well fitted curve in the direction sought with a large enough effect in the repeat runs; an effect the other way counts as inactive or inconclusive; also: potency is read from the fitted curve at half-maximal effect; as to max response: % is scaled to controls: 0 for no effect and ±100 for the full control effect); conditions: ARE-bla HepG2 viability, CellTiter-Glo ATP luminescence, 16 h; max response: stronger effect = lower value
Procedure, shortened: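 ARE-bla HepG2 cells treated with compounds for 16 h at 37C; this counter screen measures viability as intracellular ATP by CellTiter-Glo luminescence after 30 min at room temperature.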

[6] = qHTS assay for small molecule activators of the nuclear factor-kappa B (NF-kB) signaling pathway (AID 651749; active = well fitted activation curve with a large enough effect in the signal ratio; the % refers to the signal ratio; also: series mostly up to about 77 µM; % of control where 0% means no effect); conditions: NF-kB-bla ME-180 cells, beta-lactamase FRET ratio, 16 h; stronger effect = higher value
Procedure, shortened: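 Incubation lasted 16 hr at 37C in 5% CO2 after 23 nL compound addition to ME-180 NF-kB-bla cells. Activation appears as beta-lactamase-mediated FRET loss.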

[7] = qHTS assay for environmental chemicals that activate the Aryl hydrocarbon Receptor (AhR) signaling pathway (AID 651777); conditions: 1A2-DRE human hepatoma cells, luciferase, 24 h; activation: stronger effect = higher value; also: nearly all actives have a fitted effect of over 15% in size; also: potency is read from the fitted curve at half-maximal effect; as to activation: % of control where 0% means no effect
Procedure, shortened: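 Luminescence read-out: One-Glo added for 30 min at RT after 24 hr compound treatment (37 C, 5% CO2) of human hepatoma cells expressing a DRE/CYP1A2 promoter–luciferase reporter; increased signal indicates AhR activation.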

[8] = target: Tumor necrosis factor (Homo sapiens) (UniProt P01375); test: qHTS assay to identify small molecules that stimulate Tumor Necrosis Factor-alpha (TNF-alpha) secretion (AID 651757; active = well fitted curve in the direction sought with a large enough effect in the signal ratio; the % refers to the signal ratio; also: 0% is about no effect)
Chain of Tumor necrosis factor (Homo sapiens) (P01375 whole entry, looked up): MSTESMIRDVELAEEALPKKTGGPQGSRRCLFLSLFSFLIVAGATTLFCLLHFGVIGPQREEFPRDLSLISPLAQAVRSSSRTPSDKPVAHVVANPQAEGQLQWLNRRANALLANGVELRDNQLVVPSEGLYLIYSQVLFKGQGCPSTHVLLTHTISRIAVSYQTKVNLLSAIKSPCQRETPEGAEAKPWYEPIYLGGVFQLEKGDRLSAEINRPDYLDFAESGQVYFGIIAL
Procedure, shortened: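 THP-1 cells were exposed to compounds for 17 hrs at 37 C, after which secreted TNF-alpha was measured by homogeneous HTRF (TR-FRET) using cryptate- and XL665-labeled anti-TNF-alpha antibodies, read after 3 hr at room temperature.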

[9] = target: Nuclear receptor ROR-gamma (Homo sapiens) (UniProt P51449); test: qHTS assay for small molecule antagonists of the retinoid-related orphan receptor gamma (ROR-gamma) signaling pathway (AID 651802); also: nearly all actives have a fitted effect of over 60% in size; also: potency is read from the fitted curve at half-maximal effect
Chain of Nuclear receptor ROR-gamma (Homo sapiens) (P51449 whole entry, looked up): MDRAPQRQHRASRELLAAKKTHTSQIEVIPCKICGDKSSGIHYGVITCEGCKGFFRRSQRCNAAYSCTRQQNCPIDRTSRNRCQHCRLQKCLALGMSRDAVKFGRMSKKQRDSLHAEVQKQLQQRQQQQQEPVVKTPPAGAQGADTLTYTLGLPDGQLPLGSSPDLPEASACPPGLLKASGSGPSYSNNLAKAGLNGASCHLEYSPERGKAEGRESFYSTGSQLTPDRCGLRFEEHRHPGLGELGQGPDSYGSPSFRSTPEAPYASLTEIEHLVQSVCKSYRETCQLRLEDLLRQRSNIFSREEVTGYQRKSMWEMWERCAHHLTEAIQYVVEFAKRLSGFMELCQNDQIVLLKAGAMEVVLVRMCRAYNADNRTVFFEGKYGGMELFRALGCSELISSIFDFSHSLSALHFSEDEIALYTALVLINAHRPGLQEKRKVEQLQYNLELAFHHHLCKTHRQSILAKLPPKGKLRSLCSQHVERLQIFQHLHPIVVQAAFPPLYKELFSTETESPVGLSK
Procedure, shortened: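 CHO cells carrying TET-inducible ROR-gamma and an ROR response element–luciferase reporter were exposed to compound, then induced with doxycycline. After 16hr at 37C, luminescence was read; lower signal indicates antagonism.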

[10] = qHTS assay to identify small molecules that stimulate interleukin-8 (IL-8) secretion (AID 651758; active = well fitted activation curve with a large enough effect in the signal ratio; the % refers to the signal ratio; also: 0% is about no effect)
Procedure, shortened: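 THP-1 cells (2000/well) exposed to compound 16 h at 37 C; secreted IL-8 then detected by HTRF with cryptate- and XL665-labelled anti-IL-8 antibody pair after 1-3 h at room temperature.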

Nc1c2ccccc2nc2ccccc12
active: Potency [1] 9.44 µM | Potency [2] 15 µM | Potency [5] 31.6 µM
inactive: max response [3] -4.95% | outcome [4]

CCCCCCCCCCCC[N+](C)(C)Cc1ccccc1
inactive: activation [6] 3.11% | activation [7] -1.52% | max response [3] 8.99% | max response [5] -5.65%

CC(C)(c1ccc(O)cc1)c1ccc(O)cc1
inactive: activation [6] -0.409% and -2.36% and -2.41% | outcome [8] | activation [7] 3.05% and 4.15% and 3.72% | max response [3] -6.65% and -3.38% and -3.11% | outcome [4] | max response [5] -12.4% and -0.346% and -0.0074%

c1ccc2occc2c1
inactive: activation [6] -0.808% and 0.0616% and -0.684% | Potency [1] | Potency [2] | outcome [8] | activation [7] 2.4% | max response [3] 0.199% and 3.33% and -1.19% | Potency [9] | outcome [4] | max response [5] 3.88% and -20.4% and 16.8%
active: Potency [7] 1.26 mM and 25.1 µM

O=C(Oc1ccccc1)c1ccccc1O
inactive: outcome [8] | activation [7] -0.0038% and 1.61% | max response [3] 7.82% and -2.96% | Potency [9] | outcome [4] | max response [5] -7.62% and 5.57%

COC(=O)c1c(Cl)c(Cl)c(C(=O)OC)c(Cl)c1Cl
inactive: activation [6] 0.623% | activation [7] 0.102% | max response [3] -0.617% | max response [5] -11.1%

O=C(c1ccccc1)c1ccccc1
inactive: Potency [1] | Potency [2] | outcome [8] | activation [7] -0.735% and 18.8% | max response [3] -0.839% and -0.419% | outcome [4] | max response [5] 6.09% and -10.7%

CC(C)(C)c1ccc(O)c(O)c1
active: Potency [1] 37.6 µM | Potency [9] 59.6 µM
inactive: activation [6] -0.887% and -1.66% | outcome [8] | activation [7] 7.39% and 2.07% | max response [3] 11.7% and 0.802% | max response [5] -2.01% and -13.6%

Nc1cccc2c(N)cccc12
inactive: activation [6] -0.416% and 0.0033% | max response [3] -0.422% and -2.29% | outcome [4]

C1=CC2C3C=CC(C3)C2C1 (configuration not stated)
inactive: activation [6] -1.05% | outcome [8] | activation [7] 0.971% | max response [3] -3.12% | Potency [9] | outcome [4] | max response [5] -2.11%

CN1C(=O)c2ccccc2C1=O
inactive: activation [6] 0.745% | activation [7] 1.05% | max response [3] -1.08% | max response [5] -2.52%

Cc1cc(C(C)(C)C)c(O)c(C(C)(C)C)c1
inactive: activation [6] -0.477% | outcome [8] | activation [7] 0.771% and -0.0452% | max response [3] 0.589% | outcome [4] | max response [5] -5.59% and 4.89%

CCCCCCCCCCCCCCCC[n+]1ccccc1
inactive: Potency [1] | Potency [2] | outcome [8] | activation [7] 5.1% | max response [3] 1.85% | max response [5] -10.4%

CCCC(=O)c1cc(O)c(O)cc1O
inactive: activation [6] 0.282% | Potency [2] | activation [7] -2.11% | max response [3] -3.73% | Potency [9] | max response [5] -22.5%

CC(=O)OC/C=C(C)/C=C/C=C(C)/C=C/C1=C(C)CCCC1(C)C
inactive: activation [6] -1.82% and 0.334% | Potency [1] | Potency [2] | outcome [8] | activation [7] -0.036% and -0.475% | max response [3] -6.94% and -1.56% | Potency [9] | outcome [4] | max response [5] 6.19% and 7.05%

O=C(NO)c1ccccc1
inactive: activation [6] 0.132% | outcome [8] | outcome [10] | activation [7] -0.612% | max response [3] -0.429% | Potency [9] | outcome [4] | max response [5] -9.7%

Brc1ccccc1-c1ccccc1
inactive: activation [6] -0.27% | Potency [1] | Potency [2] | outcome [8] | outcome [10] | max response [3] -0.0593% | outcome [4] | max response [5] 3.59%

OCc1c[nH]c2ccccc12
inactive: activation [6] -1.28% | Potency [1] | Potency [2] | outcome [8] | activation [7] 2.25% | max response [3] -6.59% | outcome [4] | max response [5] 3.93%

Oc1ccccc1
inactive: outcome [8] | activation [7] -1.73% and 0.212% and 0.333% | max response [3] -1.31% and -1.33% and -1.91% | Potency [9] | outcome [4] | max response [5] -6.78% and -2.25% and 3.75%

CCCCC(CC)COC(=O)c1ccccc1C(=O)O (configuration not stated)
inactive: Potency [1] | Potency [2] | outcome [8] | outcome [10] | Potency [9] | outcome [4] | max response [5] 4.74% and -13.7%

— PubChem BioAssay (NCATS)
